Results from PubChem BioAssay (EPA / NIEHS).
Activity calls are given as the source filed them. How the source made its calls: active means hit-call score of the fitted dose curve at least 0.9, where 1 is the maximum; inactive means score below 0.9.

Assay: BSK_3C_Vis: BioMAP Diversity Plus: 3C Assay for Morphology Visualization (AID 2283025);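 further: fitted both ways so gain or loss versus DMSO counts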
Conditions: primary human endothelial cells (HUVEC)
Protocol: BSK_3C is a cell-based, multiplexed-readout assay that uses umbilical vein endothelium, a human vascular primary cell, with measurements taken at 24 hours after chemical dosing in a 96-well plate.BSK_3C_Vis is an assay component measured in the BSK_3C assay. It measures NA related to cell morphology using light microscopy technology.Data from the assay component BSK_3C_Vis was analyzed into 1 assay endpoint. This assay endpoint, BSK_3C_Vis, was analyzed with bidirectional fitting relative to DMSO as the negative control and baseline of activity. Using a type of morphology reporter, gain or loss-of-signal activity can be used to understand changes in the background control. Furthermore, this assay endpoint can be referred to as a secondary readout, because this assay has produced multiple assay endpoints where this one serves a background control function. To generalize the intended target to other relatable targets, this assay endpoint is annotated to the cell morphology intended target family, where the subfamily is cell conformation.
The levels of cell surface (or secreted, indicated by the prefix "s") biomarker endpoints were measured by ELISA. Overt cytotoxicity to cells in confluent adherent cultures (all systems other than the BT system) was assessed by measuring total protein levels using sulforhodamine B (SRB) staining in parallel cultures at the time of biomarker measurements, indicated as SRB endpoints. For proliferation assays for adherent cell types, individual cell types are cultured at sub-confluence and relative cell numbers quantified by SRB staining at time points optimized for each system (48 h: 3C and CASM3C systems; 72 h: BT and HDF3CGF systems; 96 h: SAg system). SRB was performed by staining cells with 0.1% SRB after fixation with 10% TCA and reading wells at 560 nm.Viability and proliferation of PBMC (T cells) was quantified by Alamar Blue reduction for the SAg and BT systems. For PBMC viability (referred to as PBMC Cytotoxicity within the assay endpoint names), cells were plated (75,000/well in a 96-well plate) and then chemical samples added for 1 h before addition of activators, SEB and TSST-1 (20 ng/mL final concentration each). Cells were incubated for 90 h. Then, Alamar Blue (20 uL/well) (Invitrogen, Cat DAL1100) was added for 6 h, and the plates were read with a fluorescence microplate reader at 546/580 nm (excitation/emission). For PBMC proliferation, cells were plated and activated as above but incubated for only 16 h prior to addition of Alamar Blue. Plates were read after 6 h.

| Compound | outcome | AC50 |
| --- | --- | --- |
| O=C(O)CCCCC(=O)O | inactive | – |
| CC1(C)CC(N=C=O)CC(C)(CN=C=O)C1 (stereo not given) | – | 39 µM (active) |
| Cc1cccc(Nc2cc(Cl)nc(SCC(=O)O)n2)c1C | inactive | – |
| CCCCc1ccc2c(n1)[C@@H](c1ccc(OC)cc1C[C@H](C)C(=O)O)[C@H](C(=O)O)[C@H]2c1ccc2c(c1)OCO2 | inactive | – |
| C=CCc1ccc(O)c(OC)c1 | inactive | – |
| FC(F)(F)C(F)(F)C(F)(F)C(F)(F)C(F)(F)C(F)(F)CCI | inactive | – |
| CCCc1cc(=O)[nH]c(=S)[nH]1 | inactive | – |
| CCc1c(C(=O)NN2CCCCC2)nn(-c2ccc(Cl)cc2Cl)c1-c1ccc(Br)cc1 | – | 13.2 µM (active) |
| c1cc(-c2ccncc2)ccn1 | – | 39 µM (active) |
| CC(CO)OC(C)CO (stereo not given) (tested in a mixture with another compound) | inactive | – |
| O=C(N[C@@H](Cc1ccccc1)[C@@H](O)C(=O)N1C[C@@H](O)[C@@H](O)C1)c1cc2cc(Cl)ccc2[nH]1 | inactive | – |
| OC[C@@H](O)[C@@H](O)[C@H](O)[C@H](O)CO | inactive | – |
| O=c1[nH]cc(F)c(=O)[nH]1 | inactive | – |
| CC(C)(C)c1cc(O)c(C(C)(C)C)cc1O | – | 9.8 µM (active) |
| COCCOC[C@H](CC1(C(=O)NC2CCC(C(=O)O)CC2)CCCC1)C(=O)Oc1ccc2c(c1)CCC2 (stereo not given in full) | inactive | – |
| O=C(O)Cc1ccccc1Nc1c(Cl)cccc1Cl | inactive | – |
| CC(=O)Oc1ccccc1C(=O)O | inactive | – |
| CCCCCCOCCO | inactive | – |
| NS(=O)(=O)c1cc2c(cc1Cl)NCNS2(=O)=O | inactive | – |
| Cc1nc(C)nc(N2C[C@@H](C)N(c3ccnc([C@@H](C)O)n3)[C@@H](C)C2)n1 | inactive | – |

| Compound | outcome | AC50 |
| --- | --- | --- |
| COc1ccc(C)cc1N | inactive | – |
| Cc1ccc(N(C)C)cc1 | inactive | – |
| C1CCC(SSC2CCCCC2)CC1 | inactive | – |
| Clc1cc(Cl)c(Cl)cc1Cl | inactive | – |
| CC(=O)OCCOCCOCCOC(C)=O | inactive | – |
| COC(=O)c1ccc(O)cc1 | inactive | – |
| Cc1nc(-c2ccc3c(c2)CCN(CCC2CCC(NC(=O)/C=C/c4ccc(F)cc4)CC2)CC3)no1 (stereo not given) | – | 6.4 µM (active) |
| CC(=O)OC/C=C(\C)CCC=C(C)C | inactive | – |
| CNC(=O)[C@H]1O[C@@H](n2cnc3c(NCc4cc(Cl)ccc4OCc4cc(C)no4)ncnc32)[C@H](O)[C@@H]1N | inactive | – |
| CCCCCCCCCCCCCCCCCC(=O)O | – | 39 µM (active) |
| NCC1(Cc2noc(=O)[nH]2)CCCCC1 | inactive | – |
| CC(=O)C(C)=CC1C(C)=CCCC1(C)C (stereo not given) | inactive | – |
| CCNc1cccc(C)c1 | inactive | – |
| Nc1nc(N)c2nc(CNc3ccc(C(=O)N[C@@H](CCC(=O)O)C(=O)O)cc3)cnc2n1 | inactive | – |
| CCCCOC(=O)CCCCCCCCC(=O)OCCCC | inactive | – |
| Cc1c(C(=O)O)c(O)cc2c1C(=O)c1c(O)c([C@@H]3O[C@H](CO)[C@@H](O)[C@H](O)[C@H]3O)c(O)c(O)c1C2=O | inactive | – |
| CCOC(=O)C(C)(C)Oc1ccc(Cl)cc1 | inactive | – |
| CCCCCCCCCCCCCO | – | 38.6 µM (active) |
| COc1ccc2c(c1)c(CC(=O)O)c(C)n2C(=O)c1ccc(Cl)cc1 | inactive | – |
| O=C(OCCCCCOC(=O)c1ccccc1)c1ccccc1 | inactive | – |
